Assay [1] can be described thus: inhibitors of TNFa-induced NFkB p65 translocation, primary screen, imaging, HUVEC, MLSMR starter and 10KST1 sets (AID 438).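 Further: compound added about 3h40 before a 20 min TNFalpha stimulation.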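 On inhibition: signal is the nuclear over cytoplasmic p65 intensity ratio per well.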 To be noted: HUVEC TNFa-induced p65 nuclear translocation; cell count: measured here: nuclei count (cytotoxicity indicator), at 2.08 µM; inhibition: at 2 µM, stronger effect = higher value, 0% TNFa-plus-vehicle, 100% no-TNFa wells.
The nature of assay [2]: inhibitors of mutant huntingtin aggregation, primary screen, imaging, exon1htt(103Q)mCFP cells, high-content imaging (AID 483;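 active means visual image review flags a hit and inhibition of aggregation exceeds 20%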;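 further: compound exposure lasted 3 days before fixation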;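 on nuclei count: percent of the per-plate median nuclei count of sample wells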). Conditions: exon1htt(103Q)mCFP cell line, aggregate imaging, at 2 µM; inhibition of aggregation: stronger effect = higher value; nuclei count: measured here: cell count, toxicity.
Assay [3] is described as follows: inhibitors of E-selectin induction by TNFa, primary screen, imaging, HUVEC, immunofluorescence, MLSMR starter and 10KST1 sets (AID 487;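 active means visually confirmed hit in the image check and inhibition above 20%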;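 on inhibition: signal is fraction of cell area covered by stained E-selectin grains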;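 on nuclei count: 100% = median nuclei count of all wells on the same plate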). To be noted: HUVEC TNFalpha-induced E-selectin immunofluorescence imaging, at 2 µM; inhibition: stronger effect = higher value; nuclei count: measured here: cell number, toxicity.
The target of assay [4] is Voltage-gated potassium channel subunit beta-2 (Rattus norvegicus) (UniProt P62483). Nature of the assay: KvBeta enzyme negative modulators, primary screen, biochemical, NADPH fluorescence (AID 622;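 active means fluorescence slope higher than the sample average by over 3 SD, cut at about -0.22 in these data, passing the limit was not always enough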;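 further: slope of raw intensity against log time taken from 70 to 1610 s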). Conditions: recombinant KvBeta, 4-cyanobenzaldehyde reduction, at 10 µM, stronger effect = higher value.
Sequence of Voltage-gated potassium channel subunit beta-2 (Rattus norvegicus) (P62483 whole entry, looked up): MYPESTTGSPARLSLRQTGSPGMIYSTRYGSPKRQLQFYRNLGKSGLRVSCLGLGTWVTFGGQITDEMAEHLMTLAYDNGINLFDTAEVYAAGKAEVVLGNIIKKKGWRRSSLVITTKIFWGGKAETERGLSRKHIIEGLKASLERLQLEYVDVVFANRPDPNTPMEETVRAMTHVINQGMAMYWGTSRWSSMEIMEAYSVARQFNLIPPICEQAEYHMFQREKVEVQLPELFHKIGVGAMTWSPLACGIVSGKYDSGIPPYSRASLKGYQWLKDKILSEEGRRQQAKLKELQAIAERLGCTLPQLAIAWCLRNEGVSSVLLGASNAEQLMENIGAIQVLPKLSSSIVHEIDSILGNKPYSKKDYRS
The target is the same in assay [5]. The experiment in a line: KvBeta positive modulators, primary screen, biochemical, NADPH fluorescence (AID 623;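 active means NADPH fluorescence slope more negative than the mean of all samples by about 3 SD, 99.7% confidence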;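 further: fluorescence intensity change per second fitted from 20 to 320 s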). To be noted: Recombinant KvBeta, NADPH fluorescence decrease slope, 10 min; at 10 µM; stronger effect = lower value.
In assay [6] the target is Alpha-2C adrenergic receptor (Homo sapiens) (UniProt P18825). The experiment in a line: modulators of alpha2C/GIRK thallium flux, primary screen, cell-based, HEK293 alpha2C/GIRK1/2 (AID 624;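 active means fluorescence slope after compound addition differing from the mean of all screened samples at 99.7% confidence, in either direction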;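 further: slope of fluorescence ratio to pre-addition baseline per second over 15 to 24 s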). Conditions: thallium flux BTC fluorescence, at 10 µM, actives lie on both sides.
Sequence of Alpha-2C adrenergic receptor (Homo sapiens) (P18825 whole entry, looked up): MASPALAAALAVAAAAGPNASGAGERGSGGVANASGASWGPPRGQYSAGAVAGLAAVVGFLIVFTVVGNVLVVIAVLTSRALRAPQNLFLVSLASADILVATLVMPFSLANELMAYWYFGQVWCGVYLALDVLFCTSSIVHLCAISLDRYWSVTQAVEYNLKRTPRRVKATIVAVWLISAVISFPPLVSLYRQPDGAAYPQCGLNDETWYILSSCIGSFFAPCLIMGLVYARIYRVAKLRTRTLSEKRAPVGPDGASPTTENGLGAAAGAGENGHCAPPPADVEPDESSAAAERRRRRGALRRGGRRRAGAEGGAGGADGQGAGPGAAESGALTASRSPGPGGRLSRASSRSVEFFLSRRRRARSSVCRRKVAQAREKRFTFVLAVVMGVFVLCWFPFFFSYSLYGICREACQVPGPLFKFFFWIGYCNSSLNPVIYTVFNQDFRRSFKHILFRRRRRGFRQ
Assay [7] is described as follows: inhibitors of Sendai virus-induced IRF3 signaling, primary screen, TLR/RLR signaling modifier project, cell-based, Sendai virus stimulus, luciferase, 10K MLSCN set (AID 602276;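 active means inhibition at or above 50% at 10 µM; inactive means inhibition below 50%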;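 further: firefly luciferase from ISG56 promoter only with Renilla not read in this screen; 0% = Sendai virus plus DMSO and 100% = medium plus DMSO without virus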). Conditions: HEK293 RL24 IRF3 luciferase reporter, at 10 µM, stronger effect = higher value.
Assay [8] can be described thus: inhibitors of poly I:C-induced TLR3 signaling, primary screen, cell-based, poly I:C stimulus, luciferase, 10K MLSCN set (AID 602277;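 active means inhibition of the reporter signal at or above 50%; inactive means inhibition below 50%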). Conditions: HEK293-TLR3 RL24 IRF3 luciferase reporter, at 10 µM, stronger effect = higher value.

Active and inactive are the calls of the source.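 How the source made its calls, unless noted: active means inhibition above 20% together with a positive visual image hit; inconclusive means visual image hit but inhibition not above 20%; inactive means no visual image hit.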

For the molecule `O=C(NC(=O)c1ccc(Cl)cc1)Nc1cc(N2CCCCC2)ncn1`, the cell count in assay [1] came out at 333. For the same molecule, the inhibition in assay [1] is 5.5% (inactive); in assay [3], -70% (inactive); in assay [7] it was 13.2% (inactive); in assay [8] it was 9.71% (inactive). The inhibition of aggregation in assay [2] is 11.3% (inactive). Moreover, the results for the nuclei count in assay [2] and in assay [3] were 85.1% and 89.5%, respectively. Moreover, the fluorescence slope in assay [4] was -0.48 (inactive). Also, the NADPH fluorescence slope in assay [5] was -4.9e-05 (inactive). In addition, the slope in assay [6] is 0.00674 (inactive).
For `CC1CN(c2nc3ccccc3nc2C(C#N)C(=O)OC2CCCCC2)CC(C)O1` (centres undefined), in assay [1], the cell count was 382. Besides, the inhibition was -6.2% (inactive) in assay [1], -12.3% (inactive) in assay [3], 15.1% (inactive) in assay [7] and 22.4% (inactive) in assay [8]. The inhibition of aggregation in assay [2] was -28.8% (inactive). The nuclei count in assay [2] turned out to be 116%; in assay [3] it was 111%. Moreover, the fluorescence slope in assay [4] was -0.364 (inactive). Besides, the NADPH fluorescence slope in assay [5] is 2.4e-05 (inactive). The slope in assay [6] was 0.0019 (active).
Turning to `CCOCCn1c(CN2CCC(Cc3ccccc3)CC2)nc2c1c(=O)n(C)c(=O)n2C`, the cell count in assay [1] amounted to 598. In addition, the inhibition is 10.6% (inactive) in assay [1], 7.1% (inactive) in assay [3], 19.8% (inactive) in assay [7] and 22.9% (inactive) in assay [8]. Also, the inhibition of aggregation in assay [2] is 25.3% (inactive). For the same molecule, the results for the nuclei count in assay [2] and in assay [3] were 84.1% and 108%, respectively. In addition, the fluorescence slope in assay [4] was -0.473 (inactive). Further, in assay [5], the NADPH fluorescence slope was -2.3e-05 (inactive). Further, the slope in assay [6] is 0.00435 (inactive).
As to `COc1ccc(C)cc1S(=O)(=O)N(C)CC(=O)Nc1ccc2c(c1)OCCO2`, the cell count in assay [1] is 489. The inhibition in assay [1] is -8.1% (inactive); in assay [3], 22.5% (inactive); in assay [7], -4.31% (inactive); in assay [8], -10.2% (inactive). Further, the inhibition of aggregation in assay [2] was 7.6% (inactive). Moreover, the values for the nuclei count in assay [2] and in assay [3] were 92.1% and 110%, respectively. Moreover, in assay [4], the fluorescence slope is -0.427 (inactive). In addition, in assay [5], the NADPH fluorescence slope is 3.4e-05 (inactive). Also, the slope in assay [6] was 0.00534 (inactive).
In the case of `CCOc1ccc(/C=N/n2cnnc2)cc1`, in assay [1], the cell count was 442. In addition, the inhibition in assay [1] is -2.2% (inactive); in assay [3], 17.6% (inactive); in assay [7] it was 8.22% (inactive); in assay [8] it was 20.1% (inactive). Besides, the inhibition of aggregation in assay [2] is -4.7% (inactive). The nuclei count in assay [2] came to 89.4%; in assay [3], 117%. The fluorescence slope in assay [4] is -0.402 (inactive). In addition, the NADPH fluorescence slope in assay [5] was -9.1e-05 (inactive). Besides, in assay [6], the slope was 0.00521 (inactive).
On to `C#CCSc1nnc(-c2ccccc2)c(=O)[nH]1`, for which the cell count in assay [1] came to 903. In addition, the inhibition was -8.2% (inactive) in assay [1], -57.3% (inactive) in assay [3], -0.0999% (inactive) in assay [7] and -4.88% (inactive) in assay [8]. Further, the inhibition of aggregation in assay [2] was 0.6% (inactive). The nuclei count in assay [2] was 127%; in assay [3], 109%. The fluorescence slope in assay [4] was -0.505 (inactive). Also, the NADPH fluorescence slope in assay [5] was -4.9e-05 (inactive). Further, the slope in assay [6] is 0.00603 (inactive).
On to `COC(=O)c1ccc(C(=O)OC)c(NC(=O)Nc2ccc3c(c2)OCO3)c1`, for which the cell count in assay [1] was 279. Further, the inhibition in assay [1] was -7.1% (inactive); in assay [3], -15.8% (inactive); in assay [7] it was -24.9% (inactive); in assay [8], -44.2% (inactive). For the same molecule, the inhibition of aggregation in assay [2] is 2.1% (inactive). The figures for the nuclei count in assay [2] and in assay [3] were 94.2% and 95.1%, respectively. For the same molecule, the fluorescence slope in assay [4] was -0.417 (inactive). Further, the NADPH fluorescence slope in assay [5] is 7.6e-06 (inactive). Also, the slope in assay [6] is 0.00311 (inactive).
In the case of `COc1cc(Nc2cc(C)nc3ncnn23)cc(OC)c1OC`, the cell count in assay [1] amounted to 649. In addition, the inhibition in assay [1] was -6.3% (inactive); in assay [3], -23.8% (inactive); in assay [7] it was 1.55% (inactive); in assay [8], 31.7% (inactive). Besides, in assay [2], the inhibition of aggregation is -4.4% (inactive). The figures for the nuclei count in assay [2] and in assay [3] were 109% and 112%, respectively. Further, the fluorescence slope in assay [4] is -0.56 (inactive). Further, in assay [5], the NADPH fluorescence slope was 1.9e-05 (inactive). Besides, the slope in assay [6] was 0.0068 (inactive).
`Cc1cc(Nc2ccccc2F)n2ncnc2n1`: in assay [1], the cell count is 542. Further, the inhibition in assay [1] was 14.8% (inactive); in assay [3] it was -59.1% (inactive); in assay [7] it was -1.22% (inactive); in assay [8], 12.8% (inactive). The inhibition of aggregation in assay [2] was -3.9% (inactive). Also, the nuclei count in assay [2] came out at 137%; in assay [3], 111%. Besides, the fluorescence slope in assay [4] is -0.566 (inactive). Further, the NADPH fluorescence slope in assay [5] was -2.7e-05 (inactive). For the same molecule, the slope in assay [6] is 0.00578 (inactive).
Turning to `COc1ccc(C(=O)N2CCN(C3CCCCC3)CC2)c(OC)c1`, in assay [1], the cell count was 324. Further, the inhibition in assay [1] is -0.9% (inactive); in assay [3] it was -48.1% (inactive); in assay [7] it was 1% (inactive); in assay [8], 12.4% (inactive). For the same molecule, in assay [2], the inhibition of aggregation is -21.3% (inactive). Moreover, the results for the nuclei count in assay [2] and in assay [3] were 83.3% and 138%, respectively. Also, the fluorescence slope in assay [4] was -0.609 (inactive). Moreover, the NADPH fluorescence slope in assay [5] is -1.5e-05 (inactive). The slope in assay [6] was 0.00408 (inactive).
For the molecule `CC(C)COC(=O)C(C#N)c1nc2ccccc2nc1N1CCN(Cc2ccccc2)CC1` (centres undefined), in assay [1], the cell count came to 296. Moreover, the inhibition was 4.2% (inactive) in assay [1], 17.8% (inactive) in assay [3], 14.6% (inactive) in assay [7] and 7.75% (inactive) in assay [8]. Moreover, the inhibition of aggregation in assay [2] was 3.4% (inactive). Further, the figures for the nuclei count in assay [2] and in assay [3] were 91.2% and 87%, respectively. The fluorescence slope in assay [4] is -0.425 (inactive). In assay [5], the NADPH fluorescence slope is 8.1e-06 (inactive). The slope in assay [6] was 0.00589 (inactive).
For `CCC1CCCCN1S(=O)(=O)c1ccc(C(=O)Nc2nnc(-c3ccccc3Cl)o2)cc1` (centres undefined), the cell count in assay [1] amounted to 322. Moreover, the inhibition in assay [1] was 5.2% (inactive); in assay [3] it was -52.8% (inactive); in assay [7], 18.8% (inactive); in assay [8], 16.9% (inactive). Besides, the inhibition of aggregation in assay [2] is -1.5% (inactive). The results for the nuclei count in assay [2] and in assay [3] were 107% and 108%, respectively. Also, in assay [4], the fluorescence slope is -0.511 (inactive). In assay [5], the NADPH fluorescence slope is -3.2e-05 (inactive). Also, the slope in assay [6] is 0.00627 (inactive).
Consider `O=C(CC1(O)C(=O)Nc2ccccc21)c1ccc2c(c1)OCO2` (centres undefined), for which the cell count in assay [1] turned out to be 484. The inhibition in assay [1] is 4.5% (inactive); in assay [3], -22.5% (inactive); in assay [7], 10.1% (inactive); in assay [8] it was 35.2% (inactive). The inhibition of aggregation in assay [2] is -8.1% (inactive). Besides, the results for the nuclei count in assay [2] and in assay [3] were 102% and 110%, respectively. Besides, the fluorescence slope in assay [4] was -0.384 (inactive). Besides, the NADPH fluorescence slope in assay [5] is 2.8e-06 (inactive). Further, in assay [6], the slope was 0.00339 (inactive).
In the case of `Cc1ccc(C2c3c(oc4ccccc4c3=O)C(=O)N2c2nnc(C(C)C)s2)o1` (centres undefined), the cell count in assay [1] came out at 622. In addition, the inhibition was -13.1% (inactive) in assay [1], -37.8% (inactive) in assay [3], 9.17% (inactive) in assay [7] and 19.7% (inactive) in assay [8]. For the same molecule, the inhibition of aggregation in assay [2] was -21.4% (inactive). In addition, the nuclei count in assay [2] came to 90.4%; in assay [3], 102%. Further, the fluorescence slope in assay [4] was -0.436 (inactive). In assay [5], the NADPH fluorescence slope is -5.6e-05 (inactive). In assay [6], the slope was 0.00484 (inactive).

As a reminder, the inhibition is the change of the read-out against control, counted positive when it falls.

For the origin of these results see PubChem BioAssay.
